Here are results for 36 molecules from PubChem BioAssay (EPA / NIEHS).

“And” between values parts separate entries of the source, which are not always exact repeats. Equal values may be shown once. The source holds several records for some structures; these can differ, active in one and inactive in another. The source made the active and inactive calls. The calls were made as follows: active = hit-call score of the fitted dose curve at least 0.9, where 1 is the maximum; inactive = score below 0.9.

A short description of the assay: ATG_DR4_LXR_CIS: Attagene CIS-FACTORIAL HepG2 Assay for human Liver X Receptor (LXR), DR4 submotif (AID 2282929). The conditions noted are these: HepG2 Attagene DR4 cis-reporter, mRNA transcription; actives raise or lower the signal. How it is done:
ATG_CIS is a cell-based, multiplexed-readout assay that uses HepG2, a human liver cell line, with measurements taken at 24 hours after chemical dosing in a 24-well plate.ATG_DR4_LXR_CIS is one of 52 assay component(s) measured or calculated from the ATG_CIS assay. It is designed to make measurements of mRNA induction, a form of inducible reporter, as detected with fluorescence intensity signals by Reverse transcription polymerase chain reaction (RT-PCR) and Capillary electrophoresis technology.Data from the assay component ATG_DR4_LXR_CIS was analyzed into 1 assay endpoint. This assay endpoint, ATG_DR4_LXR_CIS, was analyzed with bidirectional fitting relative to DMSO as the negative control and baseline of activity. Using a type of inducible reporter, measures of mRNA for gain or loss-of-signal activity can be used to understand the reporter gene at the transcription factor-level as they relate to the gene NR1H2 and NR1H3. Furthermore, this assay endpoint can be referred to as a primary readout, because this assay has produced multiple assay endpoints where this one serves a reporter gene function. To generalize the intended target to other relatable targets, this assay endpoint is annotated to the nuclear receptor intended target family, where the subfamily is non-steroidal.
Human liver HepG2 cells are transiently transfected with multiple reporter transcription units (MRTUs) in 6-well plates using FuGene 6 reagent (Roche; 3 ml FuGene/1 mg DNA). The MRTU constructs are regulated by a cis-regulating element (promoter). […] A major difference between the CIS and TRANS system is that in CIS activities of endogenous TFs are measured, whereas the TRANS assay evaluates changes in activities of exogenous, chimeric NR-Gal4 proteins. […] At the end of 24 hour incubation, total RNA was isolated using TriZol reagent (Invitrogen). The isolated RNA is then reverse-transcribed using oligo(dT) primer and Mo-MLV reverse transcriptase (Invitrogen) with DNAse I (Ambion) treatment for 30 min. The one-tenth of the produced cDNA was amplified by PCR using Taq DNA polymerase (Invitrogen) and two reporter sequence-specific primers. The PCR products were fluorescently labeled by primer extension with 6-arboxyfluorescein (6-FAM) 5'-labeled reporter sequence-specific primer (2 min at 95 C, 20 s at 68 C and 10 min at 72 C) and these products were digested with 5U of HpaI (New England Biolabs) for 2h at 37 C. The fragments were purified using Qiaquick PCR columns (Qiagen), analyzed on an ABI 3130xL genetic analyzer (Applied Biosystems) with peak positions identified by using a set of X-rhodamine (ROX)-labeled MapMarker1000 molecular weight standards (BioVentures). The raw capillary electrophoresis data was processed using Attagraph software (Attagene).
A word on the AC50: it is the midpoint of the concentration-response curve, whichever way the signal moves. Turning to `CCCCOC(=O)c1ccc(O)cc1`, the result was inactive and the AC50 was 169 µM (active).
For `Cc1cccc2ccccc12`, the result was inactive.
Same read-out and setting: with `Cc1ccc2oc(CN(Cc3ccccc3)C(=O)Nc3c(F)cc(F)cc3F)c(-c3ccc(Cl)cc3)c2c1` the entry was “inactive”.
For `CCCCOC(=O)CC(CC(=O)OCCCC)(OC(C)=O)C(=O)OCCCC`, the AC50 was 23.4 µM (active) and the call was inactive.
As for `COc1cc(C(=O)NC2CCN(C)CC2)ccc1Nc1ncc2c(n1)N(C1CCCC1)CC(F)(F)C(=O)N2C`, the AC50 is 5.99 µM (active).
Same read-out and setting: to `CN1C(=O)N(c2ccccc2Br)Cc2cnc(Nc3ccc4c(c3)OCC(CO)O4)nc21` (stereo not given) belongs 27.1 µM (active).
The same measure, in the same setting: to `Clc1ccccc1C(c1ccccc1)(c1ccccc1)n1ccnc1` belongs 1.48 µM (active).
As for `O=C1O[C@H]([C@@H](O)CO)C(O)=C1O`, the result was inactive.
Still for that read-out and setting: with `CCCC(=O)OCCC(C)C` the entry was “inactive”; with `Cc1oc2c(NC(=O)c3c(Cl)cccc3Cl)cccc2c1C(C)(C)O`, “inactive”; with `CCCCCCCCCCCCO`, “inactive”.
As for `CC(C)(C)c1csc(-c2cc3cc(OCc4ccccc4CC(=O)O)ccc3o2)n1`, the AC50 was 4.56 µM (active).
As to `O=c1[nH]sc2ccccc12`, the call was inactive.
Same read-out and setting: with `c1ccc2n[nH]nc2c1` the entry was “inactive”; with `CCOC(=O)O[C@H](C)OC(=O)c1ccc2c(c1)cc(C(=O)NC1CCN(C(C)C)CC1)n2Cc1cc(-c2ccc(Cl)s2)on1`, “inactive”.
As for `CC(=O)N1CCN(c2ccc(OC[C@H]3CO[C@](Cn4ccnc4)(c4ccc(Cl)cc4Cl)O3)cc2)CC1`, the AC50 is 43.9 µM (active).
For `CCN(CC)C(=O)c1cc(S(=O)(=O)Cc2ccccc2)c(N2CCC(c3ccccc3)CC2)cc1N(CC)CCN(C)C`, the call was inactive.
Regarding `Cc1occc1C(=O)Nc1ccc(C(=O)N2CCC(F)(F)/C(=C\C(=O)N3CCC(N4CCCCC4)CC3)c3ccccc32)cc1`, the AC50 was 50.3 µM (active).
For `O=c1c(-c2ccc(O)cc2)coc2cc(O)cc(O)c12`, the molecule was classed as inactive; the AC50 was 7.13 µM (active) and 4.78 µM (active).
Regarding `O=C1c2ccccc2C(=O)N1CCc1noc(-c2ccc(CN3CCCCCC3)s2)n1`, the AC50 is 84.5 µM (active).
Consider `O=C(OCCCCCCOC(=O)c1ccccc1)c1ccccc1`, for which the outcome was inactive.
Turning to `CC(C)(c1cc(Br)c(O)c(Br)c1)c1cc(Br)c(O)c(Br)c1`, the AC50 is 12.5 µM (active) and 13.9 µM (active).
Regarding `CN1C(=O)CC[C@H]1c1cccnc1`, the molecule was called inactive.
Regarding `COc1cccc([C@H](O)C2CCN(CCc3ccc(F)cc3)CC2)c1OC`, the AC50 is 100 µM (active).
As to `CCCCCCCCCC(=O)O`, the molecule was called inactive.
The same measure, in the same setting: with `CC1=CC(=O)/C(=C(/C)O)C(=O)O1` the entry was “inactive”.
Still for that read-out and setting: to `Cc1ncc(CO)c(CO)c1O` belongs “inactive”.
In the case of `CCCCCCCCOc1ccc(C(=O)c2ccccc2)c(O)c1`, the outcome was inactive.
In the case of `CC(C)(O)c1ccc(CNC(=O)c2cccnc2Oc2ccc3nonc3c2)cc1`, the outcome was inactive.
On the same count and under the same terms, with `CC(O)CC(C)(C)O` (stereo not given) the entry was “inactive”.
Consider `CC(C)(C)c1cc(/C=C2\SC(N)=NC2=O)cc(C(C)(C)C)c1O`, for which the AC50 was 6.65 µM (active).
On the same count and under the same terms, with `CCCCCCCCCCCC[N+](C)(C)C` the figure was 22.4 µM (active) and 33.4 µM (active).
For the molecule `CC/C(=C(/CC)c1ccc(O)cc1)c1ccc(O)cc1`, the AC50 was 7.89 µM (active) [middle of 4 runs] and the call was inactive.
As to `O=C(O)Cn1c(=O)n(Cc2ccc(Br)cc2F)c(=O)c2ccc(Cl)cc21`, the molecule was classed as inactive.
Regarding `CCO[Si](CCCNC(N)=O)(OCC)OCC`, the result was inactive.
For the molecule `COc1ccc2cc(S(=O)(=O)N[C@H](CC(=O)N[C@H](Cc3ccc(CN4[C@H](C)CCC[C@@H]4C)cc3)C(=O)N(C)C(C)C)c3ccc4c(c3)OCO4)ccc2c1`, the molecule was classed as inactive.
